A selection: hits, their analogues and other compounds. The true share with any hit is near 18%.
TDP1 cell CPT: qHTS for Inhibitors of human tyrosyl-DNA phosphodiesterase 1 (TDP1): qHTS in cells in presence of CPT; AID 686979, 2013; actives 12% (n = 420,000); Potency, µM (titrated, usually from 46.2 µM), usual class: inhibitors; chicken DT40 Tdp1-/-;hTDP1 cells + 20 nM CPT, ATP luminescence, 48 h; also: nearly all actives have a fitted effect of over 55% in size
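Cell growth measured by CellTiter-Glo luminescence after a minimum 48 h, 37 C compound exposure with 20 nM CPT in Tdp1-knockout DT40 cells stably expressing hTDP1, seeded 400/well; qHTS titration format.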
IL-1B inflam inh: qHTS for Inhibitors of Inflammasome Signaling: IL-1-beta AlphaLISA Primary Screen. activity change, % at 57.5 µM. actives 4.7% (n = 360,000). THP-1 LPS/ATP IL-1B secretion, AlphaLISA, 16 h; active compounds read low; in the data active = activity change below about -50%; inconclusive = mostly about -30% to -49%
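THP-1 cells pretreated 1 hr with compounds (up to 57.5 uM final), then stimulated with LPS (250 ng/mL final) plus ATP (1.25 mM final); secreted IL-1B measured by AlphaLISA after 16 hr, decreased signal indicating inhibition.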
TGFb SMAD3 inh: qHTS for Inhibitors of TGF-b. HepG2 CAGA-GFP TGF-b/SMAD3 reporter, GFP fluorescence, 18 h; TGF-beta stimulated, 500 pg/mL final. Potency, µM (doses to about 46.1 µM), usual class: inhibitors. actives 1.2% (n = 410,000). AID 588855, 2011; also: nearly all actives have a fitted effect of over 65% in size
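Per well, imaged GFP fluorescence of HEPG2 CAGA-GFP cells gives the signal; cells get compound, then TGF-beta (500 pg/mL final), 18 h at 37 degrees C; %Activity versus -TGF-beta and +DMSO controls.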
HepG2 tox: qHTS for Inhibitors of TGF-b: Cytotox Counterscreen; HepG2 CAGA-GFP viability, ATP luminescence, 18 h; Potency, µM (top dose mostly 46.1 µM), usual class: cytotoxic; actives 0.76% (n = 410,000)
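CellTiter-Glo luminescence gave cytotoxicity after 18 hours at 37 degrees C. The cells were HepG2 CAGA-GFP in 1% FBS DMEM, stimulated with 500 pg/mL TGF-beta after compound addition. %Activity was normalised to no-cell wells (complete cell-killing) and DMSO (no toxicity), and curves were fitted and classified.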
TDP1 inh: qHTS Assay for Inhibitors of Tyrosyl-DNA Phosphodiesterase (TDP1); Potency, µM (top dose mostly 130 µM), actives largely listed as inhibitors; actives 0.28% (n = 350,000); Tyrosyl-DNA phosphodiesterase 1 (Homo sapiens), Q9NUW8; AID 485290, 2010; recombinant TDP1, AlphaScreen DNA substrate cleavage; also: nearly all actives have a fitted effect of over 40% in size
Target sequence (Q9NUW8 whole entry, looked up): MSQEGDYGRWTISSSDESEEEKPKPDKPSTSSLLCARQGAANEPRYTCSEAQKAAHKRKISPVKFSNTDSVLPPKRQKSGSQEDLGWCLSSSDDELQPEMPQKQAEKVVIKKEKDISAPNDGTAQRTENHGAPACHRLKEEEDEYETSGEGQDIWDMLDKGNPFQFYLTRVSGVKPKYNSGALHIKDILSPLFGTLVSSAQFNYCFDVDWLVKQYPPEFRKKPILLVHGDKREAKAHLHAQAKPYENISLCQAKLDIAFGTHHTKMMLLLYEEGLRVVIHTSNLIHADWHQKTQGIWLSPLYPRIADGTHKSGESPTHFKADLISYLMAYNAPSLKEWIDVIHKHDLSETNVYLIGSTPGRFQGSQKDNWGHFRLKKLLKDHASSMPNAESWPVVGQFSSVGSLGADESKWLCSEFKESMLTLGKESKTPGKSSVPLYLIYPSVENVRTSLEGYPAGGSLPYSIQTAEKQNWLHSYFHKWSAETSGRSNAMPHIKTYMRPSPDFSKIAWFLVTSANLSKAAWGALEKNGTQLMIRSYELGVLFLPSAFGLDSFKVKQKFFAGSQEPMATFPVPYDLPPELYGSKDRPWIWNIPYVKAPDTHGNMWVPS
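Steps: enzyme plus compound, 15 min RT; add biotin/phosphotyrosine-FITC oligonucleotide (15 nM final), react 5 min; add donor/acceptor beads (10 ug/ml final), 10 min; read AlphaScreen. Tdp1 at 1 nM final.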
DT40 TDP1 no CPT: qHTS for Inhibitors of human tyrosyl-DNA phosphodiesterase 1 (TDP1): qHTS in cells in absence of CPT | DT40 Tdp1-/- hTDP1 cells, no CPT, ATP luminescence, 48 h | AID 686978, 2013 | Potency, µM (series often up to 46.2 µM), actives largely listed as inhibitors | actives 15% (n = 420,000); also: nearly all actives have a fitted effect of over 55% in size
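A cellular qHTS used chicken DT40 cells lacking endogenous Tdp1 but carrying stably transfected human TDP1. Compounds were applied without camptothecin, and cell growth kinetics were judged by ATP-dependent luminescence after ≥48 hr.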
Of the large screens only hits and unclear results are named; the others gave an inactive call. Unless noted, calls follow the shape of the dose curve; as a rule, active = well fitted curve in the direction sought with a large enough effect; inconclusive = small, poorly fitted or top-dose-only effect, or another doubt; inactive = no such curve, though single readings can be large; an effect the other way counts as inactive or inconclusive.

COc1cccc(-c2cnc(NCc3ccccc3Cl)n2C)c1	TDP1 cell CPT inconclusive, TGFb SMAD3 inh inconclusive, DT40 TDP1 no CPT inconclusive (no result: IL-1B inflam inh)
CCCOc1cccc(C(=O)Nc2cc(-c3ccccc3)no2)c1	TDP1 cell CPT 11.6µM, DT40 TDP1 no CPT inconclusive (no result: IL-1B inflam inh)
O=C(CN(C(=O)c1ccccc1)C(=O)c1ccccc1)OCc1ccccc1	none (no result: TDP1 inh)
CCCS(=O)(=O)NC(=O)C1(C)CCN(C(=O)c2ccccc2F)C1 (configuration not stated)	none (no result: TDP1 inh)
COc1ccc(NC(=O)c2cc(C3CCCCN3C(=O)c3cc(C(C)(C)C)nn3C)on2)c(C)c1 (configuration not stated)	TDP1 cell CPT inconclusive, DT40 TDP1 no CPT 20.6µM (no result: TDP1 inh)
CCN(CC)C(=O)CSc1nc2ccccc2c(=O)n1-c1cccc(OC)c1	TDP1 cell CPT inconclusive, IL-1B inflam inh inconclusive, DT40 TDP1 no CPT 15µM
C/C(=N\NC(=S)NC1CCCCC1)c1ccc(OC(F)F)cc1OC(F)F	TDP1 cell CPT 25.9µM, IL-1B inflam inh inconclusive, TGFb SMAD3 inh inconclusive, DT40 TDP1 no CPT 25.9µM (no result: TDP1 inh)
COc1ccc(/C=N/NC(=O)c2cc3cc(OC)c(OC)cc3[nH]2)cc1	TDP1 cell CPT inconclusive, IL-1B inflam inh -50.6 (no result: TDP1 inh)
CS/C(=N\S(=O)(=O)c1ccc(Cl)cc1)c1ccccc1	none
COc1ccc(S(=O)(=O)NCC2CCCN(C(=O)CCC(F)(F)F)C2)cc1 (configuration not stated)	none (no result: TDP1 inh)
COc1ccccc1-c1nnc(NC(=O)c2ccc(S(=O)(=O)N(C)C)cc2)o1	TDP1 cell CPT inconclusive, DT40 TDP1 no CPT 23.1µM
Cc1cc(C)nc(NC(=O)C(c2ccccc2)c2ccccc2)n1	TDP1 cell CPT inconclusive
COc1cccc(C=Cc2nccc3ccccc23)c1OC	TDP1 cell CPT inconclusive, IL-1B inflam inh -57.7, DT40 TDP1 no CPT 16.4µM (no result: TDP1 inh)
COc1ccc(C2=Nn3c(nnc3-c3ccccc3F)SC2)cc1OCC1CC1	none (no result: TDP1 cell CPT, IL-1B inflam inh, DT40 TDP1 no CPT)
Cc1oc(-c2ccc(Cl)cc2)nc1Cn1c(=O)cc(-c2ccccc2)c2c(C)nn(C)c21	none (no result: IL-1B inflam inh)
CCN(CC)C(=O)C1=C(C)N(Cc2ccc(OC)cc2)C(=O)C(CC(=O)NCCc2ccccn2)C1 (configuration not stated)	none (no result: TDP1 inh)
c1coc(-c2nc3ccccc3nc2-c2ccco2)c1	TDP1 cell CPT 18µM, IL-1B inflam inh inconclusive, DT40 TDP1 no CPT inconclusive (no result: TDP1 inh)
O=C(c1ccc2ncsc2c1)N1CCN(c2cccc(C(F)(F)F)c2)CC1	TDP1 cell CPT 2.91µM, DT40 TDP1 no CPT 1.46µM
CCNC(=O)CSc1nc2ccccc2c(=O)n1-c1cccc(OC)c1	none
O=C(CSCc1cccc(Cl)c1)N/N=C/c1ccc(OCC(=O)N2CCCCC2)cc1	TDP1 cell CPT 16µM, IL-1B inflam inh -74, TGFb SMAD3 inh inconclusive, DT40 TDP1 no CPT 16µM
Cc1ccc2nc(-c3ccco3)c(Cc3cccc(F)c3)n2c1	TDP1 cell CPT inconclusive, IL-1B inflam inh inconclusive, TGFb SMAD3 inh inconclusive, DT40 TDP1 no CPT inconclusive (no result: TDP1 inh)
Cc1cccc(/C=C2\CCC(=C3SCCCS3)C2=O)c1	TDP1 cell CPT inconclusive, DT40 TDP1 no CPT 15µM
O=[N+]([O-])c1ccc(Cl)c(-c2ccc(/C=N/c3c(-c4ccco4)nc4ccccn34)o2)c1	DT40 TDP1 no CPT inconclusive
O=c1c2ccccc2c(C=NCCCN2CCOCC2)c(O)n1Cc1ccccc1	TDP1 cell CPT 18µM, DT40 TDP1 no CPT inconclusive
COc1ccccc1Cn1c(=S)[nH]c2cc(C(=O)NCCN(C)C)ccc2c1=O	TDP1 cell CPT inconclusive, IL-1B inflam inh -56 (no result: TDP1 inh)
COC(CN(C)C(C(=O)NC1CCCCC1)c1ccccc1)OC (configuration not stated)	TGFb SMAD3 inh inconclusive
O=C(NN=C1CCCC1)c1cccc(O)c1	none
COc1ccc(-c2cc3nc(C4CCN(C(=O)OC(C)(C)C)CC4)c(C(=O)Nc4cc(Cl)cc(Cl)c4)cn3n2)cc1	DT40 TDP1 no CPT inconclusive (no result: IL-1B inflam inh)
O=c1cnc2cc([N+](=O)[O-])ccc2[nH]1	DT40 TDP1 no CPT inconclusive
Cc1ccc(-c2csc3ncnc(NCCN4CCOCC4)c23)cc1	TDP1 cell CPT inconclusive, IL-1B inflam inh -65, DT40 TDP1 no CPT 23µM
Cc1ccc2c(c1)S/C(=C\c1cccc[n+]1C)N2CCO	TDP1 cell CPT 1.16µM, TGFb SMAD3 inh inconclusive, DT40 TDP1 no CPT 1.64µM (no result: TDP1 inh)
CCOC(=O)N1CCc2c(sc(NC(=O)c3ccc(S(=O)(=O)N4CCCC4)cc3)c2C#N)C1	TDP1 cell CPT 21µM, DT40 TDP1 no CPT 15µM
CSc1ccc(CN2CCC(n3nccc3NC(=O)CCCc3ccccc3)CC2)cc1	TDP1 cell CPT 23µM, IL-1B inflam inh inconclusive, TGFb SMAD3 inh inconclusive, DT40 TDP1 no CPT inconclusive
O=C(CSc1n[nH]c(=O)n1C1CC1)c1c[nH]c2ccccc12	none
Cc1ccc(Cl)cc1N1CCN(C(=O)c2ccc3nc(N4CCC(C)CC4)sc3c2)CC1	TDP1 cell CPT 21µM, DT40 TDP1 no CPT 21µM (no result: IL-1B inflam inh)
O=C(CCN1CCOCC1)NNC(=O)/C(=C/c1ccccc1)NC(=O)c1ccccc1	none
CC(C)Nc1nc(NCCOc2ccccc2Cl)c2sc(-c3ccccc3)cc2n1	TDP1 cell CPT 6.5µM, IL-1B inflam inh -103, TGFb SMAD3 inh inconclusive, HepG2 tox 14µM, DT40 TDP1 no CPT 6.5µM (no result: TDP1 inh)
CCCNc1c(N)c(=O)oc2ccccc12	TGFb SMAD3 inh inconclusive
CCN(CC)S(=O)(=O)N1CCC(C(=O)NCCC2=CCCCC2)CC1	TDP1 cell CPT inconclusive, DT40 TDP1 no CPT inconclusive
FC(F)Oc1ccc(NC(=S)NC2CCCCCCC2)cc1	TDP1 cell CPT inconclusive, IL-1B inflam inh -91.1, TGFb SMAD3 inh inconclusive, DT40 TDP1 no CPT inconclusive
Cn1c(CCCOc2ccc(Cl)cc2Cl)nnc1SCC(=O)Nc1cccc(F)c1	TDP1 cell CPT inconclusive, DT40 TDP1 no CPT inconclusive

Screening data (PubChem BioAssay)
